Compounds with a hit are over-represented: about 7.9% of the library has one in this group of screens.
HT1080NT lethal: qHTS for induction of synthetic lethality in tumor cells producing 2HG: qHTS for the HT-1080-NT fibrosarcoma cell line; HT-1080-NT fibrosarcoma viability, CellTiter-Glo ATP luminescence, 48 h; Potency, µM (top dose mostly 46.1 µM), inactives show at the highest dose activity, negative = less viability, most hits filed as cytotoxic; 360,000 tested, 1.6% active;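 note: NT is the 2HG producing partner of a matched IDH1 knockdown line; 0% = DMSO-treated cells and -100% = media-only wells without cells; nearly all actives have a fitted effect of over 55% in size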
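Viability of the 2HG-overproducing fibrosarcoma line after 48 hours of compound exposure at 37 degrees C was determined by luminescence with CellTiter-Glo, and concentration-effect curves were then fitted and categorized.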
HT1080 IDH1KD tx: qHTS for induction of synthetic lethality in tumor cells producing 2HG: qHTS for the HT-1080-IDH1KD cell line; AID 686971, 2013; 360,000 tested, 2% active; HT-1080 IDH1 knockdown viability, ATP luminescence, 48 h; Potency, µM (titrated, usually from 46.1 µM), inactives show at the highest dose activity, negative = toxicity, hits mostly cytotoxic;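 note: 0% = DMSO wells and -100% = cell-free medium wells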
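CellTiter-Glo luminescence after 48 h compound exposure at 37 degrees C of IDH1-knockdown HT-1080 cells in 5% FBS RPMI. %Activity scaled between DMSO wells and cell-free media wells, with curves fitted and assigned curve classes.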
SW480 rereplic: A quantitative high throughput screen for small molecules that induce DNA re-replication in SW480 colon adenocarcinoma cells; SW480 DNA re-replication, Hoechst DNA content imaging, 48 h; Potency, µM (series often up to 46.1 µM), for inactives: at the highest dose re-replication activation, actives largely listed as activators; 340,000 tested, 1.8% active; AID 624297, 2012; note: % of control where 0% means no effect; nearly all actives have a fitted effect of over 55% in size
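Cells (250 per well) received 23 nL compound or DMSO by pin tool and were kept 48 hr at 37 C, 5% CO2. Nuclei were then stained with Hoechst for 40 min and scanned for DNA content.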
KB-3-1 cytotox: qHTS assay for MDR1-selective chemotherapeutics: Primary screen using the parental adenocarcinoma cell KB-3-1; KB-3-1 viability, CellTiter-Glo ATP luminescence, 72 h; Potency, µM (series often up to 46.1 µM), most hits filed as cytotoxic; 400,000 tested, 1.4% active; note: % is set by controls: 0 for no effect and ±100 for the full control effect; nearly all actives have a fitted effect of over 60% in size
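Cytotoxicity measured as CellTiter-Glo luminescence after 72 h at 37 C. Compound titrations were pinned onto drug-naive KB-3-1 parental adenocarcinoma cells grown in DMEM with 10% FBS, and normalized data fitted to concentration-response curves.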
MCF10A rereplic: A quantitative high throughput screen for small molecules that induce DNA re-replication in MCF 10a normal breast cells; MCF 10A DNA re-replication, Hoechst nuclear intensity, 48 h; Potency, µM (highest dose often 46.1 µM), without a hit: at the highest dose activity, positive = re-replication, actives largely listed as activators; 350,000 tested, 2.9% active; AID 624296, 2012; note: % of control where 0% means no effect; nearly all actives have a fitted effect of over 50% in size
KB-V1 cytotox: qHTS assay for MDR1-selective chemotherapeutics: Primary screen using the drug-selected MDR subline cells KB-V1. KB-V1 MDR cells viability, CellTiter-Glo, 72 h. Potency, µM (top dose mostly 46.1 µM), most hits filed as cytotoxic. 400,000 tested, 3.4% active; note: % is set by controls: 0 for no effect and ±100 for the full control effect; nearly all actives have a fitted effect of over 60% in size
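Potencies derive from concentration-effect curves fitted to normalized luminescence (CellTiter-Glo) of KB-V1 cells treated for 72 h at 37 degrees C in phenol-red-free DMEM containing 10% FBS.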
* = called active by the depositor; i = inactive; ? = inconclusive; · = no result given; [ ] = remark or other dose. Calls come from the whole dose curve; as a rule, active = well fitted curve in the direction sought with a large enough effect; inconclusive = small, poorly fitted or top-dose-only effect, or another doubt; inactive = no such curve, though single readings can be large; an effect the other way counts as inactive or inconclusive. Potency is the fitted concentration of half-maximal effect.

SMILES	HT1080NT lethal	HT1080 IDH1KD tx	SW480 rereplic	KB-3-1 cytotox	MCF10A rereplic	KB-V1 cytotox
O=C(N/N=C/c1c[nH]c2ccccc12)c1cc(-c2cccc3ccccc23)n[nH]1	?	8.2µM*	?	?	9.2µM*	i
O=C(Oc1ccccc1C(=O)Oc1ccccc1)c1cccnc1	?	-24%	?	i	-4%	i
CCN1CCN(CCCNC(=O)c2ccc(/C=C3/Oc4ccccc4N(Cc4cccc(C)c4)C3=O)cc2)CC1	-3%	-2%	2.6µM*	i	1.8µM*	i
O=C(NCc1cccs1)C1CCCN(c2ncccn2)C1 (stereo not given)	0%	0%	1%	i	0%	?
CSc1nc(N)n(-c2cc(C(F)(F)F)ccn2)n1	?	4%	-1%	i	0%	i
COc1ccc2c(c1)c(=O)oc1c(C)c(OC(C)C(=O)N[C@@H](Cc3c[nH]c4ccc(O)cc34)C(=O)O)ccc12 (stereo not given in full)	0%	0%	-66%	i	-7%	i
COc1ccc(NC(=O)c2cc(C3CCCCN3S(=O)(=O)c3ccc(C#N)cc3)on2)c(C)c1 (stereo not given)	4%	1%	·	i	·	i
COc1ccc(-c2ccc3[nH]c4c(c3c2)CCN2C(=O)[C@@H]([C@H](C)O)[C@@H](N(C)C(=O)Nc3cc(Cl)cc(Cl)c3)C[C@@H]42)cc1	?	15%	·	?	·	i
Cc1ccc(S(=O)(=O)n2cc(C=O)c3ccccc32)cc1	16µM*	23µM*	?	i	98%	i
COc1ccc(/C=C2\SC(=O)N(CCNC(=O)Cc3coc4cc(OC)ccc34)C2=O)cc1	-10%	-6%	13%	?	7%	5.8µM*
O=C(Nc1ccc(OC(F)F)c(Cl)c1)Nc1ccc2c(c1)OCO2	-24%	?	-4%	?	?	?
O=C(Nc1ccccc1N1CCCCC1)c1ccc(-c2cc(Cl)ccc2Cl)o1	14%	8%	?	i	26%	i
Cc1ccc(Sc2c([N+](=O)[O-])c(=O)n(C)c3ccccc23)cc1	4%	7%	4%	?	5.8µM*	i
Cc1ccc(C(=O)Nc2ccc(C)c(S(=O)(=O)Nc3ccccc3Cl)c2)s1	-21%	?	16%	23µM*	?	?
CC(C)N(C)C1CCN(S(=O)(=O)c2ccc(-c3ccc(=O)[nH]n3)s2)CC1	-1%	-6%	-2%	i	-1%	i
COc1cccc(C(=O)c2sc(NC(C)C)nc2N)c1	-24%	?	?	16µM*	5.8µM*	?
O=C1CC(O)(c2ccccc2)C(c2ccccc2)=C1c1ccccc1 (stereo not given)	?	-23%	-2%[9.22 µM]	?	17%	18µM*
O=C1CC(=Nc2ccccc2)NN1c1ccccc1	18µM*	?	4%	?	?	i
NCC1CC2c3ccccc3C1c1ccccc12 (stereo not given)	-20%	-16%	23µM*	i	13%	i
O=C(CC1CCCCC1)N1CCCC(c2nc(-c3ccc(S(=O)(=O)N4CCCC4)cc3)no2)C1 (stereo not given)	?	-15%	-8%	i	?	8.2µM*
COc1cccc(-c2cc(C(=O)Nc3cccnc3)no2)c1	?	12µM*	5%	?	9.2µM*	?
O=C(NCc1cccs1)C1Cc2c(-c3ccc(Cl)cc3)ccnc2O1 (stereo not given)	?	2.1µM*	·	2.1µM*	·	?
Cc1ccc(COc2ccccc2-c2cc(C(=O)N/N=C/c3cccnc3)[nH]n2)cc1	?	6.5µM*	57%	?	8.2µM*	?
CC(C)C(=O)N1CCN(c2ccccc2NC(=O)COc2ccc(C3CCCCC3)cc2)CC1	?	?	?	·	18µM*	·
CCC1CCCCN1CCCNC(=O)c1cc2c(Cl)nc3ccc(C)cc3c2s1 (stereo not given)	·	·	·	i	·	i
C/C(=N\NC(=O)c1ccccn1)c1ccc(Cl)cc1	8%	4%	-8%	i	-17%	?

Compound activity deposited in PubChem by National Center for Advancing Translational Sciences (NCATS).
